Test results reported in PubChem BioAssay AID1851 (National Center for Advancing Translational Sciences (NCATS), 2009).
Out of some 16,000 compounds screened, about 5,100 (32%) were called active. About 25% were inconclusive and are not listed. The call rests on the fitted dose curve; in most records, active means well fitted curve in the direction sought with a large enough effect; inconclusive means small, poorly fitted or top-dose-only effect, or effect the other way; inactive means no such curve, though single readings can be large or run the other way. The list shows a part of the results.

molecular target: Cytochrome P450 3A4 (Homo sapiens) (UniProt P08684); assay: Cytochrome panel assay with activity outcomes; conditions: recombinant CYP, pro-luciferin dealkylation, luminescence, p450-cyp3a4; series mostly up to 57.1 µM
On the % scale 0 is the no-effect control and ±100 the full control effect.

Chain of Cytochrome P450 3A4 (Homo sapiens) (P08684 whole entry, looked up): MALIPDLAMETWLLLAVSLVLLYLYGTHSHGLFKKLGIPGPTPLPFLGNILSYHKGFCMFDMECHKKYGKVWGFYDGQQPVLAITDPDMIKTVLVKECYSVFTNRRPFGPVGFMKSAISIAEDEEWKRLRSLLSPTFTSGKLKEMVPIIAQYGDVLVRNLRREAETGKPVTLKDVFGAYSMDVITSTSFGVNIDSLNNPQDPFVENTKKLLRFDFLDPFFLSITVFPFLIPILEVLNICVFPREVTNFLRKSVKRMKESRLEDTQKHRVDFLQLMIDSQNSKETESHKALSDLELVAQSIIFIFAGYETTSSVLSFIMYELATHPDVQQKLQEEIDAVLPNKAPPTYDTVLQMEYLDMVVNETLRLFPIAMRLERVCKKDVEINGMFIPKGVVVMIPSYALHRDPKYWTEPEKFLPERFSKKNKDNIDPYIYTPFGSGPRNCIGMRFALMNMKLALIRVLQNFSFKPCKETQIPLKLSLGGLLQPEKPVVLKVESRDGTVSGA

Row | Structure (SMILES) | AC50 | activity, negative = inhibition
1 | NCC1(CC(=O)O)CCCCC1 |  | inactive
2 | CCN1C[C@@]2(COC)[C@H]3[C@@H](OC)[C@H]4C1[C@@]3([C@H](OC)C[C@@H]2O)[C@H]1C[C@@]2(O)[C@@H](OC(=O)c3ccccc3)[C@@H]1[C@@]4(OC(C)=O)[C@H](O)[C@@H]2OC |  | inactive
3 | CC(C)(C)c1o[nH]c(=O)c1C[C@H](N)C(=O)O |  | inactive
4 | Nc1nc(N)c(Cn2ccnc2)c(=O)[nH]1 |  | -3.48% [at 11.4 µM] (inactive)
5 | Cn1c(O)c(C(=N)COc2ccccc2)c(=O)n(C)c1=O |  | inactive
6 | O=C(N/N=C(\c1ccccc1)c1cccnc1)C(O)(c1ccccc1)c1ccccc1 | 7.94 µM (active) | 
7 | O=S1(=O)N(CCN2CC=C(c3c[nH]c4cc(F)ccc34)CC2)c2cccc3c2N1CCC3 | 5.01 µM (active) | 
8 | CCn1cc(C(=O)O)c(=O)c2cc3c(cc21)OCO3 |  | inactive
9 | C[C@]12CC[C@@H]3[C@H](CCC4=CC(=O)CC[C@]43C)[C@]1(O)CC[C@@]2(O)C(=O)CO |  | -0.348% [at 11.4 µM] (inactive)
10 | Nc1ccc(S(=O)(=O)c2ccc(NCN3C(=O)NC(=O)C(=O)C3=O)cc2)cc1 | 2 µM (active) | 
11 | CN(C)CCCc1c[nH]c2ccccc12 |  | -0.0212% [at 11.4 µM] (inactive)
12 | NC[C@H](O)c1ccc(O)cc1 |  | inactive
13 | O=C1Nc2ccc(I)cc2/C1=C/c1cc(Br)c(O)c(Br)c1 | 5.01 µM (active) | 
14 | NCc1cc(=O)[nH]o1 |  | inactive
15 | Fc1ccc(CCNCc2ccc(Cl)c(Cl)c2)cc1 |  | -18.5% [at 2.29 µM] (inactive)
16 | CC(C)CN1CCC2(CC1)CCN(S(C)(=O)=O)CC2 |  | inactive
17 | CCCCN1C(=O)C(C2c3ccccc3C(=O)N2Cc2ccccc2)C(=O)NC1=S (stereo not given) | 2.51 µM (active) | 
18 | CCN(CC)c1ccc(/C=C2/C(=O)NC(=O)N(CC3CCCO3)C2=O)cc1 (stereo not given) |  | inactive
19 | C[C@@]12CC[C@H](O)C[C@@H]1CC[C@H]1[C@@H]2C[C@@H](O)[C@]2(C)[C@@H](C3=CC(=O)OC3)CC[C@]12O |  | inactive
20 | [N-]=[N+]=CC(=O)CC[C@H](N)C(=O)O |  | -9.62% [at 11.4 µM] (inactive)
21 | COc1cc([C@@H](O)CN)ccc1O |  | inactive
22 | COc1cccc(-n2c(O)c(C=NCCN3CCOCC3)c(=O)[nH]c2=O)c1 |  | inactive
23 | [N-]=[N+]=NCC(=O)c1c[nH]c(=O)[nH]c1=O |  | 17.4% [at 11.4 µM] (inactive)
24 | C(#CCN1CCCC1)CN1CCCC1 |  | inactive
25 | O=C(c1ccncc1)N1CCC2(CC1)CN(Cc1ccccc1)C2 | 20 µM (active) | 
26 | CN1CCc2nc3sc(C(=O)NC(C)(C)C)c(N)c3cc2C1 |  | -11.5% [at 2.29 µM] (inactive)
27 | CCNC[C@H](O)c1cccc(O)c1 |  | -7.75% [at 25.6 µM] (inactive)
28 | CC1(C)N=C(N)N=C(N)N1c1cccc(C(=O)Nc2ccc(S(=O)(=O)F)cc2)c1 |  | 17.5% [at 11.4 µM] (inactive)

Row | Structure (SMILES) | AC50 | activity, negative = inhibition
29 | CN(C)[C@@H]1C(=O)C(C(N)=O)=C(O)[C@]2(O)C(=O)C3=C(O)c4c(O)cccc4[C@@](C)(O)[C@H]3[C@H](O)[C@@H]12 |  | inactive
30 | Cn1c(O)c(C(c2ccccn2)c2c(O)n(C)c(=S)[nH]c2=O)c(=O)[nH]c1=S |  | inactive
31 | c1cc(CN2CC3(CCNCC3)C2)ccn1 |  | inactive
32 | Cc1nc2ccccc2c(=O)n1-n1cnnc1 |  | inactive
33 | COc1cc2cc(c1Cl)N(C)C(=O)C[C@H](OC(=O)C(C)C)[C@]1(C)O[C@@H]1[C@@H](C)[C@H]1C[C@](O)(NC(=O)O1)[C@@H](OC)/C=C\C=C(\C)C2 |  | -29.4% [at 11.4 µM] (inactive)
34 | C(=C/c1ccccc1)/CN1CCN(CCOC(c2ccccc2)c2ccccc2)CC1 |  | inactive
35 | O=C(O)C(C(=O)O)P(=S)(S)c1ccccc1 (stereo not given) |  | 8.13% [at 11.4 µM] (inactive)
36 | O=c1cccc2n1CC1CNC[C@H]2C1 |  | inactive
37 | c1csc(CN2CCC3(CCNCC3)CC2)n1 |  | inactive
38 | CCc1ccccc1NC(=O)NC1CC2CCC(C1)N2Cc1cccs1 (stereo not given) |  | inactive
39 | COc1ccn(C)c(=O)c1C#N |  | inactive
40 | Nc1nnnn1CCO |  | -6.3% [at 11.4 µM] (inactive)
41 | CNC[C@H](O)c1ccc(O)cc1 |  | inactive
42 | C[N+](C)(C)CCO |  | inactive
43 | CC(O)(CS(=O)(=O)c1cccc(C(F)(F)F)c1)C(=O)Nc1cccc(C(F)(F)F)c1 (stereo not given) | 1.41 µM (active) | 
44 | O=[N+]([O-])O[C@H]1CO[C@H]2[C@H]1OC[C@@H]2O[N+](=O)[O-] |  | -2.14% [at 25.6 µM] (inactive)
45 | C[N+](C)(C)CCCCCC[N+](C)(C)C |  | inactive
46 | COCCCN1Cc2ccccc2C1=N |  | inactive
47 | O=C(Oc1ccc(S(=O)(=O)F)cc1F)c1ccccc1Cl |  | -5.64% [at 11.4 µM] (inactive)
48 | O=C(O)c1cc(N=Nc2ccc([As](=O)(O)O)cc2)ccc1O |  | 1.38% [at 11.4 µM] (inactive)
49 | Cc1ccc2cc3cc(C(=O)N4CCC5(CC4)OCCO5)oc3nc2c1 |  | inactive
50 | CCC/C=C(\CCC)C(NP(=O)(c1ccccc1)c1ccccc1)c1ccccc1 (stereo not given) | 6.31 µM (active) | 
51 | C[C@]12CC[C@H](O)C[C@@H]1CC[C@H]1[C@H]2CC[C@]2(C)C(=O)CC[C@@H]12 |  | inactive
52 | CCNC(=S)NC1CC2CCCC(C1)N2Cc1ccco1 (stereo not given) |  | -6.93% [at 2.29 µM] (inactive)
53 | C[C@@]12CC[C@H](O)C[C@@H]1CC[C@H]1[C@H]2CC[C@@]2(C)[C@@H](C3=CC(=O)OC3)CC[C@]12O | 3.16 µM (active) | 
54 | CCOc1ccc(C2C(C#N)=C(N)Oc3c2c(=O)oc2ccccc32)cc1 (stereo not given) |  | -8.38% [at 2.29 µM] (inactive)
55 | COc1ccc(C(=O)c2c(C)n(CCN3CCOCC3)c3cc(I)ccc23)cc1 | 5.01 µM (active) | 
